# From PubChem BioAssay
# MCF10A rerep: inducers of DNA re-replication in MCF 10A breast cells | MCF 10A DNA re-replication, Hoechst nuclear intensity, 48 h | Potency, µM (highest dose often 46.1 µM), without a hit: top-dose activity, positive = re-replication, actives largely listed as activators | 2.9% of 350,000 active; note: potency is the fitted concentration of half-maximal effect; % of control where 0% means no effect; nearly all actives have a fitted effect of over 50% in size
# SW480 rereplic: DNA re-replication induction in SW480 cells. SW480 DNA re-replication, Hoechst DNA content imaging, 48 h. 1.8% of 340,000 active. AID 624297. Potency, µM (series often up to 46.1 µM), inactives show at the top dose re-replication activation, actives largely listed as activators; note: potency is the fitted concentration of half-maximal effect; % of control where 0% means no effect; nearly all actives have a fitted effect of over 55% in size
#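 Quantitative HTS format with DMSO vehicle controls; 48 hr drug incubation at 37 C, then 40 min Hoechst staining and scanning imager measurement at 405 nm excitation.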
# IL1B secr inh: blocks inflammasome-driven IL-1 beta release; THP-1 LPS/ATP IL-1B secretion, AlphaLISA, 16 h; stronger effect = lower value; activity change, % at 57.5 µM; 4.7% of 360,000 active; AID 743279; in the data active = activity change below about -50%; inconclusive = mostly about -30% to -49%; note: % is set by controls: 0 for no effect and ±100 for the full control effect
#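 Secreted IL-1B measured by AlphaLISA bead assay after 16 h compound exposure of THP-1 cells; compounds (final up to 57.5 uM) added 1 h before LPS (250 ng/mL) and ATP (1.25 mM) stimulation; lower signal means less secretion.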
# DT40 TDP1 CPT: DT40-hTDP1 cell growth loss with CPT | chicken DT40 Tdp1-/-;hTDP1 cells + 20 nM CPT, ATP luminescence, 48 h | 12% of 420,000 active | Potency, µM (highest dose often 46.2 µM), for the others: at the top dose activity change, negative = growth inhibition, actives largely listed as inhibitors; note: potency is the fitted concentration of half-maximal effect; % is set by controls: 0 for no effect and ±100 for the full control effect; nearly all actives have a fitted effect of over 55% in size
#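 Chicken DT40 Tdp1-/- cells stably complemented with human TDP1 were seeded at 400 cells/well in medium containing 20 nM camptothecin, exposed to pin-transferred compounds, and grown at 37 °C for at least 48 hr. Viability was read as ATP luminescence.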
# TDP1 cell noCPT: qHTS for Inhibitors of human tyrosyl-DNA phosphodiesterase 1 (TDP1): qHTS in cells in absence of CPT. DT40 Tdp1-/- hTDP1 cells, no CPT, ATP luminescence, 48 h. Potency, µM (titrated, usually from 46.2 µM), for inactives: top-dose activity change, negative = growth inhibition, hits mostly inhibitors. 15% of 420,000 active. AID 686978, 2013; note: potency is the fitted concentration of half-maximal effect; % is set by controls: 0 for no effect and ±100 for the full control effect; nearly all actives have a fitted effect of over 55% in size
#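 A cellular qHTS used chicken DT40 cells lacking endogenous Tdp1 but carrying stably transfected human TDP1. Compounds were applied without camptothecin, and cell growth kinetics were judged by ATP-dependent luminescence after ≥48 hr.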
# Chronic BCR inh: inhibitors of chronic active B-cell receptor signaling; ABC-DLBCL IkBa-CBG/CBR reporter, luminescence ratio, 4 h; 0.05% of 340,000 active; Potency, µM (series often up to 46.1 µM), without a hit: at the highest dose activity change, negative = inhibition, most hits filed as inhibitors; active = well fitted inhibition curve with a large enough effect in the signal ratio, with a control signal flat, not every such curve was filed as active; inconclusive = small, poorly fitted or top-dose-only effect, or effect the other way, or a change in a side signal; the % refers to the signal ratio;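 note: potency is the fitted concentration of half-maximal effect; plate controls were basal doxycycline-induced cells for no effect and cells given 10 µM MG132 for full effect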
#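 Compounds up to 46 uM were incubated four hours with TMD8 cells whose green CBG68 luciferase is fused to IkappaBalpha; red CBR luminescence normalised the signal, and concentration-effect curves were fitted to fusion, red and ratio data.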
# The depositor's hits bear a star; ? = inconclusive; . = not tested or not shown; [ ] = remark or other dose. An excerpt weighted towards active compounds, which were near 19% of everything screened. Unless noted, calls come from the whole dose curve; as a rule, active = well fitted curve in the direction sought with a large enough effect; inconclusive = small, poorly fitted or top-dose-only effect, or another doubt; inactive = no such curve, though single readings can be large; an effect the other way counts as inactive or inconclusive.
SMILES,MCF10A rerep,SW480 rereplic,IL1B secr inh,DT40 TDP1 CPT,TDP1 cell noCPT,Chronic BCR inh
CN1CCN(c2ccc(CNC(=O)C3Cc4c(-c5ccc6c(c5)OCO6)ccnc4O3)cc2)CC1 (configuration not stated),.,.,-27,-10%,?,.
N[C@@H](CCS(=O)O)C(=O)O,.,.,.,?,-9%,.
COc1cc2oc(=O)c(CC(=O)N3CCCCC3)c(C)c2cc1OC,.,.,.,-18%,9%,.
Cc1ccc(CN2CCC(C)(Oc3cccc(Cl)c3)C2)cc1 (configuration not stated),.,.,-17,29µM*,?,.
O=C(Nc1ccccc1Br)C1CC(=O)N(c2ccc3c4c(cccc24)CC3)C1 (configuration not stated),21µM*,?,?,23µM*,21µM*,1%
O=C(Nc1nn(Cc2ccc(Cl)cc2)cc1Br)c1ccc(COc2ccccc2Cl)o1,-1%,-9%,?,26µM*,26µM*,?
Cc1cccc(S(=O)(=O)Nc2ccc(-c3ccc4nncn4n3)cc2)c1,-1%,-3%,13,?,?,?
O=C(N/N=C/c1ccco1)c1ccc(NC(=O)c2ccccc2Cl)cc1,0%,-127%,-16,-7%,-23%,2%
COC(=O)[C@@H]1CCCN1Cc1ccc2c(c1)CN(Cc1cc(OC)c3c(c1)OCO3)CCO2,.,.,.,23%[9.04 µM],?,.
Cc1ccc(F)c(S(=O)(=O)NC(=O)C2(C)CCN2C(=O)C2(c3ccc(Cl)cc3)CC2)c1 (configuration not stated),.,.,0,-10%,-4%,.
COc1ccccc1/C=C/CN1CCN(Cc2ccc(F)cc2)C(CCO)C1 (configuration not stated),16%,-4%,?,?,18µM*,2%
O=S(=O)(c1ccccc1)N(CC1CO1)c1cccc2ccccc12 (configuration not stated),?,21µM*,-69*,21µM*,23µM*,?
Cc1cccc(NC(=O)c2cc(N3CCOCC3)nc3ccccc23)c1,-2%,?,-22,12µM*,?,-1%
Cc1ccc(C(=O)Nc2ccc(NC(=O)c3ccco3)c(C)c2)cc1,-14%,-8%,-59*,-4%,-18%,10%
COc1cc(CN2CCC(CCC(=O)NC3CC3)CC2)cc(Cl)c1OC,2%,7%,15,2%,10%,0%
CCOc1ccc2[nH]c(C(=O)N/N=C/c3cc(OC)c(OC)c(OC)c3)cc2c1,?,-6%,-79*,?,16µM*,?
COCCNc1nc2sc3c(c2c(=O)n1Cc1ccco1)CCCCC3,8.2µM*,-9%,12,13µM*,16µM*,11%
COc1ccc(C(=O)N/C(=C/c2cccnc2)C(=O)N2CCN(C)CC2)cc1OC,2%,25%,2,1%,16%,10%
CN(CC(=O)Nc1ccccc1Cl)C(=O)COC(=O)CSc1ccc(Cl)cc1,5%,-6%,6,-21%,9%,-5%
O=C(CCc1cccnc1)NCC1Cc2cccc(-c3ncccn3)c2O1 (configuration not stated),.,.,.,3%[9.04 µM],11%,.
CCC1OC(=O)C[C@H](O)C(C)[C@@H](O[C@@H]2OC(C)C(O)C(N(C)C)C2O)C(CCN2CC(C)CC(C)C2)CC(C)C(=O)/C=C/C(C)=C\[C@@H]1COC1OC(C)C(O)C(OC)C1OC (some centres not stated),-1%,4%,.,.,.,.
Cc1ccc(-n2c(=O)[nH]c3c(C(N)=O)nc(-c4ccc(C)o4)nc32)cc1,?,?,14,9.2µM*,13µM*,2%
CCCN1C(=O)/C(=C/c2cc(C)n(C)c2C)SC1=Nc1ccc(OC)cc1,?,5%,-15,13µM*,9.2µM*,5%
